High-throughput results as filed in PubChem.
Giardia FBPA inh-1 = qHTS Assay for Inhibitors of Fructose-1,6-bisphosphate Aldolase from Giardia Lamblia; A8B2U2; purified Giardia FBPA; Potency, µM (titrated, usually from 59.6 µM), for the others: top-dose activity, negative = inhibition, usual class: inhibitors; 290,000 tested, 0.71% active; note: potency is the fitted concentration of half-maximal effect; % is set by controls: 0 for no effect and ±100 for the full control effect; nearly all actives have a fitted effect of over 55% in size
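Giardia FBPA (40 nM reagent) was preincubated 10 min at RT with compound (up to 57.5 uM final), then substrate plus GAPDH/TPI/NAD/arsenate coupling system with diaphorase/resazurin was added; resorufin fluorescence (525/598 nm) was read after 20 min.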
RE007 growth inh = qHTS Assay for Inhibitors of the HIV-1 protein Vpr. AID 651644, 2012. Potency, µM (doses to about 92.2 µM), inactives show at the top dose activity change, negative = less growth, usual class: inhibitors. S. pombe RE007 Vpr strain, BacTiter-Glo ATP luminescence, 24 h. 360,000 tested, 0.21% active; active = well fitted falling curve with a large enough effect; inconclusive = small, poorly fitted or top-dose-only effect; inactive = no such curve, though single readings can be large or run the other way; note: potency is the fitted concentration of half-maximal effect; % is set by controls: 0 for no effect and ±100 for the full control effect; nearly all actives have a fitted effect of over 50% in size
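Fission yeast strain RE007, carrying one chromosomally integrated HIV-1 vpr copy, was seeded at OD 0.01 in PMG+AL medium with 23 nL pinned compound. After 24 h at 30 °C and 99% humidity, viability was read by BacTiter-Glo luminescence.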
LmPK inh = qHTS Assay for Inhibitors of Leishmania Mexicana Pyruvate Kinase (LmPK); purified LmPK, Kinase-Glo ATP luminescence, 1 h; Potency, µM (doses to about 57.5 µM), without a hit: top-dose activity change, negative = inhibition, most hits filed as inhibitors; 290,000 tested, 0.37% active; AID 1721, 2009; note: potency is the fitted concentration of half-maximal effect; % is set by controls: 0 for no effect and ±100 for the full control effect
Target sequence (Q27686 whole entry, looked up): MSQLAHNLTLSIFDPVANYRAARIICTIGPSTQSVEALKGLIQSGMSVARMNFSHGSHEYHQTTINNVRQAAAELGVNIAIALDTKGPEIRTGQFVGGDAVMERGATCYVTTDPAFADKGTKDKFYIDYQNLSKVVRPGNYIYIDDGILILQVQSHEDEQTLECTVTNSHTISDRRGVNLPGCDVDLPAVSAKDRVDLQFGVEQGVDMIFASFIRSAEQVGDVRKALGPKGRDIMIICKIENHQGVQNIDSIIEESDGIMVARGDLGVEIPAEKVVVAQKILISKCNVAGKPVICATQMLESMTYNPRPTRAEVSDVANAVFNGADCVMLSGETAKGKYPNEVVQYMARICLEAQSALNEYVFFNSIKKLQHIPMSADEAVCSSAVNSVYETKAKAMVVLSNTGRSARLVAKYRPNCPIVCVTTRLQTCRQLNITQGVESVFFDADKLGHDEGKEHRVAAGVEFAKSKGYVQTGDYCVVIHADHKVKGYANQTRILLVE
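Pyruvate kinase activity monitored as ATP production (luciferase luminescence). Conditions: 0.1 nM enzyme, 0.5 mM PEP, 0.1 mM ADP, 1 h, RT; normalized against uninhibited and no-enzyme wells.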
TbPYK inhibitor = qHTS of Trypanosoma Brucei Inhibitors; Potency, µM (doses to about 76.8 µM), for inactives: at the highest dose activity, negative = inhibition, most hits filed as inhibitors; pyruvate kinase (Trypanosoma brucei), Q57TT1; TbPYK enzyme, Kinase-Glo Plus ATP luminescence, 45 min; 410,000 tested, 0.12% active; note: potency is the fitted concentration of half-maximal effect; % is set by controls: 0 for no effect and ±100 for the full control effect; nearly all actives have a fitted effect of over 50% in size
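Luminescence from Kinase-Glo Plus, added after a 45-minute room-temperature reaction, served as the end-point read-out. The enzyme and substrate were preincubated with compound before ADP (130 uM final) initiated turnover. Concentration-effect curves came from normalized qHTS data.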
Shiga toxin inh = A qHTS for Small Molecule Inhibitors of Shiga Toxin; Vero cells, Shiga toxin protein synthesis inhibition reporter; inhibition, % at 38.7 µM; 290,000 tested, 9.2% active; in the data active = inhibition mostly above about 28%, no sharp cut-off; inactive = mostly below about 43%; note: 0% is about no effect
CHX counter = Cycloheximide Counterscreen for Small Molecule Inhibitors of Shiga Toxin; cell reporter, cycloheximide protein synthesis inhibition counterscreen; AID 2314, 2010; 300,000 tested, 12% active; max response, %; in the data active = max response mostly above about 13%, no sharp cut-off; inactive = mostly below about 14%; note: read at 38.3 µM for the half of the compounds with a filed dose; 0% is about no effect
Giardia growth = qHTS Assay for Inhibitors of Fructose-1,6-bisphosphate Aldolase from Giardia Lamblia: Giardia lamblia growth inhibition; shares compounds with Giardia FBPA inh-1; Giardia lamblia trophozoite growth inhibition; Potency, µM (top dose mostly 57.5 µM), for inactives: top-dose activity change, negative = inhibition, most hits filed as inhibitors; 1,500 tested, 5% active;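 note: potency is the fitted concentration of half-maximal effect; trophozoites exposed to compound for 48 h at 37 °C; % is set by controls: 0 for no effect and ±100 for the full control effect; nearly all actives have a fitted effect of over 70% in size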
Mammalian tox = qHTS Assay for Inhibitors of Fructose-1,6-bisphosphate Aldolase from Giardia Lamblia: Mammalian cellular toxicity. mammalian cell viability counter-screen, qHTS. Potency, µM (series often up to 57.5 µM), for inactives: at the highest dose viability change, negative = toxicity, usual class: inhibitors. 1,500 tested, 4% active. shares compounds with Giardia FBPA inh-1. AID 2786, 2010;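 note: Chinese hamster ovary cells used as mammalian cytotoxicity surrogate; viability measured as cellular ATP by luminescence; potency is the fitted concentration of half-maximal effect; compound exposure lasted 48 h before reading; % is set by controls: 0 for no effect and ±100 for the full control effect; nearly all actives have a fitted effect of over 60% in size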
Giardia FBPA inh-2 = qHTS Assay for Inhibitors of Fructose-1,6-bisphosphate Aldolase from Giardia Lamblia: Primary screen confirmation. 1,500 tested, 5% active. shares compounds with Giardia FBPA inh-1. Potency, µM (highest dose often 57.5 µM), without a hit: at the top dose activity change, negative = inhibition, most hits filed as inhibitors. purified Giardia aldolase enzyme activity, qHTS; note: potency is the fitted concentration of half-maximal effect; % is set by controls: 0 for no effect and ±100 for the full control effect; nearly all actives have a fitted effect of over 45% in size
Rabbit FBPA inh = qHTS Assay for Inhibitors of Fructose-1,6-bisphosphate Aldolase from Giardia Lamblia: Rabbit FBPA Selectivity; Rabbit muscle FBPA enzyme inhibition, selectivity counter-screen; 1,500 tested, 4% active; Potency, µM (highest dose often 57.5 µM), without a hit: top-dose activity, negative = inhibition, actives largely listed as inhibitors; shares compounds with Giardia FBPA inh-1; note: potency is the fitted concentration of half-maximal effect; % is set by controls: 0 for no effect and ±100 for the full control effect; nearly all actives have a fitted effect of over 60% in size
Target sequence (P00883 whole entry, looked up): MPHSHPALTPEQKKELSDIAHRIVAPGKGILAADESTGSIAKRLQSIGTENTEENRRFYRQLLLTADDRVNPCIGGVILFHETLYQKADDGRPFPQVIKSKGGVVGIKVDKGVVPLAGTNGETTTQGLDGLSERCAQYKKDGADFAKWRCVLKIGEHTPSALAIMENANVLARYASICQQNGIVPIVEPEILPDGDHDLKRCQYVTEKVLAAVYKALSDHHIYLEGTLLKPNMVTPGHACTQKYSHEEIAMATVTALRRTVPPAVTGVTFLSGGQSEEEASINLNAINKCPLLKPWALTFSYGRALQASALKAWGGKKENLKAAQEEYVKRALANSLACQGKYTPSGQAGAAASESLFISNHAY
GAPDH counter = qHTS Assay for Inhibitors of Fructose-1,6-bisphosphate Aldolase from Giardia Lamblia: Coupling assay counterscreen confirmation | shares compounds with Giardia FBPA inh-1 | GAPDH coupling enzyme counterscreen, biochemical, qHTS | Potency, µM (titrated, usually from 57.5 µM), without a hit: top-dose activity change, negative = inhibition, actives largely listed as inhibitors | 1,500 tested, 6% active; note: potency is the fitted concentration of half-maximal effect; % is set by controls: 0 for no effect and ±100 for the full control effect; nearly all actives have a fitted effect of over 55% in size
* marks the source's active call; other numbers are inactive results; ? = inconclusive; . = no result shown; [ ] = dose if it differs, or a comment. Only a selection was taken, and hits are over-represented in it overall. Unless noted, calls come from the whole dose curve; as a rule, active = well fitted curve in the direction sought with a large enough effect; inconclusive = small, poorly fitted or top-dose-only effect, or another doubt; inactive = no such curve, though single readings can be large; an effect the other way counts as inactive or inconclusive.

SMILES	Giardia FBPA inh-1	RE007 growth inh	LmPK inh	TbPYK inhibitor	Shiga toxin inh	CHX counter	Giardia growth	Mammalian tox	Giardia FBPA inh-2	Rabbit FBPA inh	GAPDH counter
Cc1cc(C)cc(OC(=O)c2cc(-c3ccc4c(c3)OCCO4)on2)c1	.	.	.	-1%	.	.	.	.	.	.	.
Cc1nnc(N/N=C\c2ccc(-c3cccc(C(=O)O)c3)o2)n1N	8.9µM*	-26%	-3%	-9%	5	8	-53%	-6%	?	?	?
O=S(=O)(Nc1ccccc1)c1cccc2nsnc12	3%	-26%	-1%	-3%	11	-1	.	.	.	.	.
Nc1nc(-c2cccc(F)c2)cs1	11µM*	?	-8%	-23%	17	-2	20%[10.4 µM]	-5%	5%	5%	13%
COCc1cc(=O)[nH]c(Nc2nc3ccccc3o2)n1	10µM*	-9%	-6%	1%	65*	61*	-11%[38.3 µM]	?	18%	-3%	?
CCOc1ccccc1NS(=O)(=O)c1c(C)noc1C	13µM*	-6%	0%	-2%	57	8	-28%	0%	?	?	40µM*
O=c1nc(N/N=C/c2c[nH]c3ccccc23)cn[nH]1	18µM*	0%	-22%	-6%	45*	40*	3%	2%	-2%	0%	2%
O=C(c1ccccc1)N1CCN(c2ncnc3c(-c4ccccc4)nsc23)CC1	0%	10%	6%	-4%	-17	-1	.	.	.	.	.
Oc1ccc(-c2cn3c(n2)SCC3)cc1O	18µM*	2%	?	?	21	11	0%[10.4 µM]	-13%	?	?	-16%
CC(C)C(NS(=O)(=O)c1ccc2c(c1)oc(=O)n2C)C(=O)NCc1ccccc1 (configuration not stated)	.	.	.	-3%	.	.	.	.	.	.	.
N#C/C(=N\Nc1ccccc1)C(N)=S	20µM*	27%	6%	-7%	25	8	?	7%	12%	24%	13%
CCN(CC)c1ccc(N=Nc2ncn[nH]2)cc1	3.5µM*	-24%	-3%	-7%	124*	34*	?	32µM*	-7%	1%	-15%
CCN(CC1CCCO1)C(=O)C1CCN(C2CCN(Cc3ccccc3C)CC2)CC1 (configuration not stated)	-1%	0%	-7%	-2%	13	-1	.	.	.	.	.
Cc1ccc(C(C)C)c(OCC(=O)NN=C(CCl)CCl)c1	16µM*	.	3%	.	17	8	?	2%	-7%	-3%	-2%
Cc1cccc(OCc2nn[nH]n2)c1C	14µM*	3%	-4%	2%	-10	-4	26%	-4%	4%	13%	16%
Nc1ccc2nc(Cc3ccccc3)[nH]c2c1	16µM*	-10%	0%	-6%	25	21	-6%[10.4 µM]	-8%	-16%	-9%	-3%
CCC(=O)NC1=C(Cl)C(=O)C(NC(=O)CC)=C(Cl)C1=O	1.8µM*	.	?	2.5µM*	5	14*	14%[38.3 µM]	?	2.9µM*	5.2µM*	3.7µM*
COc1cccc(C(=O)N2CCN(Cc3ccccc3Br)CC2)c1	16µM*	-19%	0%	18%	-8	-2	0%[10.4 µM]	-5%	-5%	9%	-13%
N#Cc1cccc(NC(=O)N2CC3(CCN(C(=O)Oc4ccccc4)CC3)C2)c1	2%	.	.	-6%	.	.	.	.	.	.	.
COc1ccc(C(=O)O)nc1C	4µM*	.	0%	4%	4	-1	8%[38.3 µM]	-6%	-4%	-5%	2%
COc1cccc(C2C(=O)c3ccccc3C2=O)c1	-20%	1%	-1%	4%	32	-2	.	.	.	.	.
C/C(CC(=O)Nc1ccc(Cl)cc1C(F)(F)F)=N\NC(N)=S	20µM*	2%	-8%	-5%	10	11	3%[10.4 µM]	12%	17%	9%	14%
CSCCC(NC(=O)c1ccco1)C(=O)N1CCN(c2ccccc2O)CC1 (configuration not stated)	.	-2%	.	-3%	.	.	.	.	.	.	.
CCN(CC)C(=O)Cn1c(=O)n(-c2ccc(C)c(C)c2)c(=O)c2c3c(sc21)CCCCC3	.	.	.	0%	.	.	.	.	.	.	.
CC(=O)Nc1cc(OC(C)=O)c2nonc2c1OC(C)=O	0.045µM*	-9%	15%	-5%	-18	-2	?	16µM*	3.5µM*	4.5µM*	2µM*
SMILES	Giardia FBPA inh-1	RE007 growth inh	LmPK inh	TbPYK inhibitor	Shiga toxin inh	CHX counter	Giardia growth	Mammalian tox	Giardia FBPA inh-2	Rabbit FBPA inh	GAPDH counter
Nn1cnnc1N/N=C/c1ccc(Cl)c([N+](=O)[O-])c1	13µM*	-14%	-1%	2%	39	6	-13%	7%	?	?	?
C/C(=N/O)c1ccccn1	3.2µM*	8%	4%	-1%	-6	6	0%[38.3 µM]	-19%	-21%	13%	?
COc1ccc(Cn2cc(Cn3c4ccccc4c(=O)n3C(C)C)nn2)cc1	.	19%	.	4%	.	.	.	.	.	.	.
Cc1ccc(-c2cn3cccc(C)c3n2)cc1NS(=O)(=O)c1ccccc1	.	.	.	3%	.	.	.	.	.	.	.
O=C(NCCO)c1cc2ccccc2cc1O	2µM*	-12%	-1%	-2%	-8	-2	-11%[38.3 µM]	-1%	?	?	?
Cc1cc(C)nc(Nc2nc(C(N)Cc3ccccc3)cs2)n1 (configuration not stated)	.	-19%	.	1%	.	.	.	.	.	.	.
COC(=O)C1=C(C)NC2=C(C(=O)CCC2)C1c1ccc(-c2ccsc2C(=O)OC)o1 (configuration not stated)	-2%	-4%	7%	-2%	-4	6	.	.	.	.	.
Cc1cc(C)c(S(=O)(=O)/N=C2/C=C(Sc3ncn[nH]3)C(=O)c3ccccc32)cc1C	0.79µM*	?	7.9µM*	5.6µM*	48*	33*	14µM*	20µM*	6.3µM*	7.1µM*	5µM*
COc1ccc(CN2CCC(N3CC(C)OC(C)C3)CC2)c(OC)c1 (configuration not stated)	?	-19%	-6%	36%	-16	1	12%[38.3 µM]	10%	3%	4%	16%
